Most compounds without a hit are left out; they make up all but 6.6% or so of the library.
Beta cell apopt = beta cell apoptosis inhibition; INS-1E cytokine-induced death, ATP luminescence, 48 h; percent of positive-control rescue, neutral wells zero; protection from apoptosis, % (test concentration not listed); actives 0.8% (n = 300,000);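 active = Every replicate reaches about 75%, or at least half do and their mean reaches it too, limit read from the data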;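 also: 0% = cytokine-treated negative control wells and 100% = positive control rescue; higher means more ATP so stronger rescue from cytokine killing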
Mdm2 MdmX PPI = disrupts the human Mdm2-MdmX interaction; SaOS-2 split-luciferase Mdm2/MdmX complementation, luminescence; actives 3% (n = 330,000); inhibition, % at 8 µM; AID 485346; O15151+Q00987;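 active = inhibition of at least 50% at 8 µM in the primary screen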
MPTP inh = permeability transition pore inhibition; actives 1.4% (n = 360,000); AID 602449; isolated mouse mitochondria, Ca2+ swelling absorbance, 30 min; inhibition, % at 10 µM;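 active = inhibition of 50% or more, scaled per plate between neutral and stimulator controls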;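 also: 0% = DMSO wells given calcium and 100% = 1 mM EGTA wells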
Gli-Sufu block = Gli-Sufu pathway antagonism; AID 588413; Sufu-KO-LIGHT fibroblasts, Gli luciferase reporter luminescence; actives 0.74% (n = 340,000); inhibition, % at 5 µM;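 active = inhibition above about 55%, limit read from the data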;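 also: 0% = DMSO-treated cells and 100% = wells with medium but no cells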
GRIN3A LBD mod = modulators (binders) of human NR3A ligand-binding domain; NR3A LBD differential scanning fluorimetry, Tm shift; 0% = protein alone, 100% = glycine-bound protein; Tm shift relative to glycine control, % at 25 µM; actives 2.5% (n = 340,000); AID 1259313;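 active = melting temperature shift of at least 10% of the positive control shift, at one fixed dose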
CSC inhib = cancer stem cell inhibition; cancer stem cell-like cells viability, luminescence; actives 1.1% (n = 300,000); AID 2717; inhibition, % at 7.5 µM; in the data active = inhibition above about 75%; tested in HMLE shEcad cells
Mdm2 MdmX conf = human Mdm2/MdmX binding inhibition, confirmed. actives 55% (n = 10,000). inhibition, % at 8 µM. shares compounds with Mdm2 MdmX PPI. luminescent assay. AID 489028; in the data active = inhibition above about 40%
FLuc counter = counter-screen for Mdm2/MdmX inhibitors: full-length luciferase. actives 77% (n = 6,200). shares compounds with Mdm2 MdmX PPI. inhibition, % at 8 µM. AID 504607. SaOS-2 full-length luciferase counterscreen, luminescence;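 active = mean inhibition at 8 µM reaching about 37%, which flags the compound as non-specific, limit read from the data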;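 also: p53-null SaOS-2 cells with luciferase driven by a doxycycline-inducible promoter; compound on cells about two nights before reading with doxycycline added after day one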
* hit, by the source's call; nt = no result given.

SMILES | Beta cell apopt | Mdm2 MdmX PPI | MPTP inh | Gli-Sufu block | GRIN3A LBD mod | CSC inhib | Mdm2 MdmX conf | others
COCCn1c(C)cc(C(=O)CSc2nnnn2C2CCCC2)c1C | 0.3 | 71.9* | -0.1 | 15.5 | 0.5 | -14.2 | 79.9* | FLuc counter=79.0*
C=CCNc1nc(N)c([N+](=O)[O-])c(Nc2ccccc2OC)n1 | -13.3 | 59.3* | -0.3 | 41.5 | 2.5 | 5.9 | 18.4
CCOc1ccc(CNC(=O)c2cc3oc4ccccc4c3n2C)cc1 | -2.1 | 85.1* | 3.1 | 17.6 | -4.5 | 37.5 | 88.0* | FLuc counter=25.6
CCCc1cc(=O)oc2cc(OCc3cc(OC)c(OC)c(OC)c3)c(Cl)cc12 | -0.5 | 27.9 | 9.2 | 14.7 | 4.8 | nt | nt
COc1ccc(N2CCN(Cc3nc4scc(-c5ccccc5)c4c(=O)[nH]3)CC2)cc1 | 2.6 | 12.0 | 6.2 | 15.2 | -2.1 | 14.3 | nt
Nc1nc2ccccc2n1C(=O)c1ccccc1 | 10.8 | -63.4 | -0.5 | -73.3 | -1.4 | 21.2 | nt
Cc1ccc(S(=O)(=O)Nc2ccc3c(c2)n(C)c(=O)n3C)cc1 | -5.8 | 37.2 | 0.7 | 23.5 | -1.6 | -6.6 | nt
CC(C)c1ccc(NC(=O)COC(=O)[C@@H]2CCCN2C(=O)c2cccs2)cc1 | -1.7 | 12.9 | 0.5 | -11.9 | 2.4 | -11.4 | nt
Cc1cc(C)c(S(=O)(=O)N2CCCC(C(=O)NCc3ccccn3)C2)c(C)c1 (centres undefined) | -2.0 | -0.3 | 0.8 | 2.1 | 0.5 | -4.7 | nt
Cc1cc(NC(=O)CSc2nc(-c3ccco3)cc(C(F)(F)F)n2)n(-c2ccccc2)n1 | 5.9 | 54.0* | 0.3 | 2.0 | 0.1 | 51.6 | 56.4* | FLuc counter=54.4*
COc1ccc(OCC(=O)Nc2c3c(nn2C(C)(C)C)CS(=O)(=O)C3)cc1 | -2.1 | 14.8 | 0.4 | 3.5 | -0.9 | -1.7 | nt
COC12NC(=O)N(C)C1(OC)C(=O)N(C)C(=O)N2C (centres undefined) | -6.2 | -27.5 | -0.4 | 4.2 | 1.0 | -17.1 | nt
CCS(=O)c1ccccc1C(=O)OCC(=O)Nc1ccc2ccccc2c1 (centres undefined) | -4.6 | 1.0 | 0.5 | -1.1 | -0.2 | -3.9 | nt
Cn1cccc1/C=C1\SC(=Nc2ccc(O)cc2)NC1=O | 18.1 | 67.6* | 1.3 | 37.4 | 0.4 | 61.3 | 62.0* | FLuc counter=159.9*
O=C(Nc1ccc(F)cc1F)c1cccc(C(=O)Nc2ccc(F)cc2F)n1 | 68.7 | 94.8* | -2.0 | 27.6 | -0.5 | 56.3 | 87.0* | FLuc counter=50.1*
O=C(Nc1nc2ccccc2s1)c1ccc(F)cc1 | nt | -210.0 | -0.7 | -130.8 | 0.2 | 2.5 | nt
COC(=O)C1=C(C)N(Cc2ccccc2)C(=NCc2ccccc2)N[C@H]1c1ccccc1 | 5.1 | 90.5* | 1.3 | 18.2 | -0.4 | 8.2 | 30.9
COc1ccc(C=C(c2nc3ccccc3s2)c2nc3ccccc3s2)cc1O | 4.5 | 58.2* | 1.1 | 8.5 | -0.5 | 3.5 | 45.5* | FLuc counter=62.7*
CCOc1ccc(-c2c(C(=O)N/N=C/c3cccs3)nnn2-c2nonc2N)cc1 | 1.8 | 1.6 | -0.8 | -4.1 | 3.8 | -10.3 | nt
COc1ccccc1N1CCN(C(=O)c2cn(C)c3ccc(S(=O)(=O)N4CCOCC4)cc3c2=O)CC1 | 5.9 | 14.6 | -1.8 | -1.5 | 1.3 | nt | nt
COCC(=O)Nc1ccccc1-c1ccccc1 | nt | -37.8 | -0.5 | -1.8 | 0.2 | nt | nt
Nc1ncnc(NCc2ccc(F)cc2)c1[N+](=O)[O-] | -24.4 | 68.6* | 0.0 | -16.5 | -2.0 | -14.9 | 61.5* | FLuc counter=27.0
COc1ccc(-n2ncc(Cl)c(Cl)c2=O)cc1 | nt | 100.3* | -0.4 | 9.5 | -0.8 | nt | 98.8* | FLuc counter=52.2*
COc1ccc(-c2csc3ncnc(NCCO)c23)cc1 | 2.9 | 70.6* | 0.8 | -15.8 | -0.7 | -8.8 | 59.2* | FLuc counter=26.2
O=C(COC(=O)Cc1ccc(Br)cc1)NC1CCCC1 | -4.0 | 36.2 | -1.7 | 2.4 | -0.8 | -21.7 | nt
COc1cc(C(=S)N2CCN(c3cccc(Cl)c3)CC2)ccc1O | 2.0 | 54.7* | -4.9 | 11.0 | -13.1 | -11.7 | 54.8* | FLuc counter=50.7*
COc1cc(Br)cc(/C=C/c2ccc3cccc(O)c3n2)c1OC | 16.2 | 65.4* | 1.8 | 7.4 | -1.1 | 52.0 | 26.1
Cn1nc(-c2ccc(Cl)cc2)c2cc(C(=O)NC3CC3)sc21 | 5.5 | 58.9* | -0.7 | -0.8 | 3.5 | 6.0 | 25.2
Cc1ccc(C(=O)CSc2nnc(-c3ccc4[nH]c(C)c(C)c4c3)o2)cc1C | 4.3 | 51.4* | 2.8 | -0.9 | 1.1 | 5.1 | 8.8
